# Experimental data as given in PubChem BioAssay AID1347074 (Center for Chemical Genomics, University of Michigan, 2019).
# Out of some 47,000 compounds screened, about 2,800 (6%) were called active. The sample holds actives, similar compounds and a random draw of the others, so the mix is not that of the screen. A number with no mark means an inactive call. Cut-off read from the data, not from the text of the source: active = z-score above about 3 (passing the limit was not always enough); inactive = the rest.
# Target: Endoribonuclease Dicer (Homo sapiens) (UniProt Q9UPY3)
# Experiment: inhibitors of Dicer pre-microRNA processing, primary screen, biochemical, cat-ELCCA, chemiluminescence (AID 1347074);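 note: plate controls were vehicle for no effect and no enzyme for full effect; higher signal means more uncleaved substrate so more Dicer inhibition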
# Conditions: cat-ELCCA pre-miR-21 Dicer processing, at 25 µM, active compounds read high
# Chain of Endoribonuclease Dicer (Homo sapiens) (Q9UPY3 whole entry, looked up): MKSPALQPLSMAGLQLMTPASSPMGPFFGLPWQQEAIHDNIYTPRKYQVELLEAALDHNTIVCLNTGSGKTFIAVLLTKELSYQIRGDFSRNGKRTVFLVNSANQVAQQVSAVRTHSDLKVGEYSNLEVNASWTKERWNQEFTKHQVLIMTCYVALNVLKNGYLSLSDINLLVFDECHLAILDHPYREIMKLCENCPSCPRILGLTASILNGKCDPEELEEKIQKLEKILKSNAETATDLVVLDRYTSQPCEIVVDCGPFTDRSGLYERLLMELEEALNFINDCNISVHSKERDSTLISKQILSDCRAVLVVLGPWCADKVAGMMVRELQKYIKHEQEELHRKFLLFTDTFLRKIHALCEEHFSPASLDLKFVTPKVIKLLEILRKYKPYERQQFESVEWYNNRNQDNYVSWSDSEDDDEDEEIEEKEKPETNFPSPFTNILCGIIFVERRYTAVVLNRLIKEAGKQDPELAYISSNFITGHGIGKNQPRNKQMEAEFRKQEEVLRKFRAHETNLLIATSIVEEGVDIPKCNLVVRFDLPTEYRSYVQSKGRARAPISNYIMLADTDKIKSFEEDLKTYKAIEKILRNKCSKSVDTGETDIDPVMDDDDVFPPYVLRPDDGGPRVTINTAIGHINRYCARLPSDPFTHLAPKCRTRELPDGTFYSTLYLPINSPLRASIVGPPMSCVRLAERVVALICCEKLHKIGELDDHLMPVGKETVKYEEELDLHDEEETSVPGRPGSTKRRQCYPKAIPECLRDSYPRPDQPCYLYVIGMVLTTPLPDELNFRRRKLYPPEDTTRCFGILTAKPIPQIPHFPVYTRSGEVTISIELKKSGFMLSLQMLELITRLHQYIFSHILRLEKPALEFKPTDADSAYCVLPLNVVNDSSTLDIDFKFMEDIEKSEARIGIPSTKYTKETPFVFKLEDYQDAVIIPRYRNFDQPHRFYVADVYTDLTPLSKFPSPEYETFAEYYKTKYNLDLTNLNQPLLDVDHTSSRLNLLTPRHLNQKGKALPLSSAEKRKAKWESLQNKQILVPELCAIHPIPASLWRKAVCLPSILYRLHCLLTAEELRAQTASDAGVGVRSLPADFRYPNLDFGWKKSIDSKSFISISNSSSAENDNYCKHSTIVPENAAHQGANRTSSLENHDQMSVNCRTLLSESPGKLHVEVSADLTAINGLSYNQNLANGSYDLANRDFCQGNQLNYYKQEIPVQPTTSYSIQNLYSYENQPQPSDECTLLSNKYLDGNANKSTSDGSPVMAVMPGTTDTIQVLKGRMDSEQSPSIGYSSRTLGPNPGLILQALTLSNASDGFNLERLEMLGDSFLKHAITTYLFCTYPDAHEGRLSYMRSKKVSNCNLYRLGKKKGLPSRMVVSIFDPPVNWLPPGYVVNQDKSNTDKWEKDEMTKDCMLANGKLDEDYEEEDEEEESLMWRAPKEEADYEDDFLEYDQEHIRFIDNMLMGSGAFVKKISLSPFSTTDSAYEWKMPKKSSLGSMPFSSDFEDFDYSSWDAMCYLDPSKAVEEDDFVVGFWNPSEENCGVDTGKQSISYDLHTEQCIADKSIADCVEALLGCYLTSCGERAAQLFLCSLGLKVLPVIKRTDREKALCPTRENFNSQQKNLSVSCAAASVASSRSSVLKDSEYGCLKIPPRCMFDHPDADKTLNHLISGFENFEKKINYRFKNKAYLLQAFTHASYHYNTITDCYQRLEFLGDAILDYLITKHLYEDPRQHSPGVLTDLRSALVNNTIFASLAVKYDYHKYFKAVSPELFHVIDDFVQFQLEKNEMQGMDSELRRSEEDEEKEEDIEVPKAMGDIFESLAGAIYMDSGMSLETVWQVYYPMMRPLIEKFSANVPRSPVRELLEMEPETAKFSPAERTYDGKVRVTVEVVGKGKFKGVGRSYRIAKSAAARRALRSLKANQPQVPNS
row,Structure (SMILES),z-score
1,Cc1onc(-c2c(Cl)cccc2Cl)c1C(=O)NN(C)c1ccc([N+](=O)[O-])cn1,0.9
2,CCOC(=O)/C(C#N)=C/Nc1ccc(OC)c(C(=O)OC)c1OC,-2.66
3,Cc1ccc(C2CC(C(F)(F)F)n3ncc(C(=O)N(C)Cc4cn(C)nc4C)c3N2)cc1 (stereo not given),-1.27
4,COc1ccc(-c2cc3nccc(-c4cc(F)ccc4O)n3n2)cc1,1.88
5,NC(=S)NNC(=O)c1cccc(C(F)(F)F)c1,33.4 (active)
6,COc1ccc(C2CC(=O)C3=C(C2)Nc2ccccc2NC3c2cccc(Cl)c2)cc1 (stereo not given),2.07
7,CCOc1ccc(S(=O)(=O)N2CCSC2c2cccc(Cl)c2)cc1 (stereo not given),1.41
8,O=C(CS(=O)(=O)c1ccc(C(F)(F)F)cn1)NNC(=O)c1ccccc1,0.59
9,CC(C(=O)N1CCCC1)N1c2cccc3cccc(c23)S1(=O)=O (stereo not given),-0.76
10,O=C(O)c1ccccc1/C=N/Nc1cc(Cl)ccc1Cl,5.07 (active)
11,CCCCNC(=O)Nc1onc(-c2c(Cl)cccc2Cl)c1C(=O)OC,0.02
12,CC(C)N(CCC#N)CN1C(=O)c2ccccc2C1=O,1.63
13,O=C(OCCN1CCOCC1)C1(c2ccccc2)CCCCC1,-0.8
14,CS(=O)(=O)n1nc(-c2ccccc2)nc1NCc1ccco1,4.95 (active)
15,Cc1cc(NC(=O)CCC2COc3ccccc3O2)no1 (stereo not given),0.67
16,CCOc1cc(C)c(S(=O)(=O)NCc2ccccn2)cc1C,0.63
17,Nc1ccc(/C=C/c2nc3ccccc3[nH]2)cc1,4.8 (active)
18,COc1cc(C)c(Cl)cc1S(=O)(=O)n1ccnc1,-0.35
19,CC(=O)N1[C@@H](c2ccc(C)cc2)SC(C)(C)[C@@H]1C(=O)O,4.5 (active)
20,CCCCN(CC)c1ncnc2ccc(C)cc12,3.53 (active)
21,COc1ccc2cc(S(=O)(=O)N3CCN(C(c4ccccc4)c4ccccc4)CC3)ccc2c1,0.57
22,O=C1CC(c2ccccc2)CC2=C1C(c1cccc(Cl)c1)Nc1ccccc1N2 (stereo not given),1.52
23,CC1(C)CC(=O)C=C(Nc2ccccc2)C1,2.68
24,Fc1ccc(NC2=NCCN=C(Nc3ccc(F)cc3F)SS2)c(F)c1,-0.47
25,O=c1oc2ccccc2c2c1ncn2CCCN1CCOCC1,0.33
